Measurements published in PubChem BioAssay AID1159580 (chemical genetic matrix, 2015).
Screen size: about 5,500 compounds; about 2,000 (36%) were called active. Not shown: some 18% with an inconclusive outcome. Cut-off read from the data, not from the text of the source: active = normalized growth mostly below about 0.91 (no sharp cut-off); inconclusive = no clear call, values can overlap the other calls; inactive = mostly above about 0.92. This is one part of the list.

Assay: chemical genetic growth profiling, strain panel (AID 1159580);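 note: tested at 20 µM; growth read once vehicle control cultures reached saturation at 30 °C; 1 = growth at the plate median or of vehicle wells; lower values mean less growth of the strain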
Settings: growth OD

Measured: normalized growth

NS(=O)(=O)c1cc(C2(O)NC(=O)c3ccccc32)ccc1Cl (stereo unspecified)
inactive: S. cerevisiae deletion strains, locus YJR075W, strain HOC1, hits give low values 1.03 | S. cerevisiae deletion strains, locus YKL009W, strain mrt4, hits give low values 1.01 | S. cerevisiae deletion strains, locus YKL068W, hits give low values 1.01 | S. cerevisiae deletion strains, locus YKL085W, strain MDH1 (second series), hits give low values 1.01 | S. cerevisiae deletion strains, locus YKL085W, strain MDH1, hits give low values 1.01 | S. cerevisiae deletion strains, locus YKL160W, strain elf1, hits give low values 0.991 | S. cerevisiae deletion strains, locus YKL190W, strain CNB1, hits give low values 1.01 | S. cerevisiae deletion strains, locus YKR001C, strain vps1, hits give low values 1.02 | S. cerevisiae deletion strains, locus YKR026C, strain gcn3, hits give low values 0.978 | S. cerevisiae deletion strains, locus YKR091W, strain srl3, hits give low values 0.987 | S. cerevisiae deletion strains, locus YLL001W, strain dnm1, hits give low values 0.972 | S. cerevisiae deletion strains, locus YLL026W, hits give low values 0.988 | S. cerevisiae deletion strains, locus YLL041C, strain sdh2, hits give low values 0.981 | S. cerevisiae deletion strains, locus YLR027C, strain aat2, hits give low values 0.994 | S. cerevisiae deletion strains, locus YLR039C, strain RIC1, hits give low values 1.01 | S. cerevisiae deletion strains, locus YLR058C, strain SHM2, hits give low values 1.03 | S. cerevisiae deletion strains, locus YLR102C, strain apc9, hits give low values 1.01 | S. cerevisiae deletion strains, locus YLR113W, strain HOG1, hits give low values 0.969 | S. cerevisiae deletion strains, locus YLR221C, strain rsa3, hits give low values 0.981 | S. cerevisiae deletion strains, locus YLR258W, strain gsy2, hits give low values 0.999 | S. cerevisiae deletion strains, locus YLR262C, strain YPT6 (second series), hits give low values 1.01 | S. cerevisiae deletion strains, locus YLR262C, strain YPT6, hits give low values 1.04 | S. cerevisiae deletion strains, locus YLR268W, strain sec22, hits give low values 1.03 | S. cerevisiae deletion strains, locus YLR320W, strain mms22, hits give low values 0.976 | S. cerevisiae deletion strains, locus YLR330W, strain CHS5, hits give low values 1.02 | S. cerevisiae deletion strains, locus YLR342W, strain FKS1 (second series), hits give low values 1.01 | S. cerevisiae deletion strains, locus YLR342W, strain FKS1, hits give low values 0.987 | S. cerevisiae deletion strains, locus YLR357W, strain rsc2, hits give low values 1 | S. cerevisiae deletion strains, locus YLR370C, strain arc18, hits give low values 0.986 | S. cerevisiae deletion strains, locus YLR371W, strain rom2, hits give low values 1.02 | S. cerevisiae deletion strains, locus YLR384C, strain iki3, hits give low values 0.987 | S. cerevisiae deletion strains, locus YLR418C, strain cdc73, hits give low values 1.03 | S. cerevisiae deletion strains, locus YML016C, strain PPZ1, hits give low values 1.01 | S. cerevisiae deletion strains, locus YML032C, strain rad52, hits give low values 1.02 | S. cerevisiae deletion strains, locus YML120C, strain ndi1, hits give low values 0.983 | S. cerevisiae deletion strains, locus YML124C, strain tub3, hits give low values 1.02 | S. cerevisiae deletion strains, locus YMR058W, strain fet3, hits give low values 1.01 | S. cerevisiae deletion strains, locus YMR078C, strain ctf18, hits give low values 1.02 | S. cerevisiae deletion strains, locus YMR125W, strain sto1, hits give low values 1.01 | S. cerevisiae deletion strains, locus YMR129W, hits give low values 0.985 | S. cerevisiae deletion strains, locus YMR205C, strain PFK2, hits give low values 0.99 | S. cerevisiae deletion strains, locus YMR223W, strain ubp8, hits give low values 1.02 | S. cerevisiae deletion strains, locus YMR231W, strain pep5, hits give low values 0.994 | S. cerevisiae deletion strains, locus YMR263W, strain SAP30, hits give low values 1.01 | S. cerevisiae deletion strains, locus YMR307W, strain GAS1, hits give low values 0.984 | S. cerevisiae deletion strains, locus YNL067W, strain RPL9B, hits give low values 1.02 | S. cerevisiae deletion strains, locus YNL071W, strain lat1, hits give low values 0.989 | S. cerevisiae deletion strains, locus YNL153C, strain GIM3, hits give low values 1.02 | S. cerevisiae deletion strains, locus YNL183C, strain NPR1, hits give low values 0.948 | S. cerevisiae deletion strains, locus YNL209W, strain ssb2, hits give low values 0.997 | S. cerevisiae deletion strains, locus YNL233W, strain BNI4, hits give low values 1.02 | S. cerevisiae deletion strains, locus YNL248C, strain rpa49, hits give low values 1.02 | S. cerevisiae deletion strains, locus YNL250W, strain rad50, hits give low values 0.992 | S. cerevisiae deletion strains, locus YNL271C, strain bni1, hits give low values 1.02 | S. cerevisiae deletion strains, locus YNL298W, strain CLA4, hits give low values 1.03 | S. cerevisiae deletion strains, locus YNL307C, strain MCK1, hits give low values 1.02 | S. cerevisiae deletion strains, locus YNL322C, strain KRE1 (second series), hits give low values 0.983 | S. cerevisiae deletion strains, locus YNL322C, strain KRE1, hits give low values 1 | S. cerevisiae deletion strains, locus YNR049C, strain mso1, hits give low values 0.997 | S. cerevisiae deletion strains, locus YNR052C, strain pop2, hits give low values 1.01 | S. cerevisiae deletion strains, locus YOL006C, strain TOP1, hits give low values 1.1 | S. cerevisiae deletion strains, locus YOL012C, strain htz1 1.12 | S. cerevisiae deletion strains, locus YOL147C, strain pex11, hits give low values 1.01 | S. cerevisiae deletion strains, locus YOR001W, strain rrp6, hits give low values 0.987 | S. cerevisiae deletion strains, locus YOR061W, strain CKA2, hits give low values 1.01 | S. cerevisiae deletion strains, locus YOR069W, strain VPS5, hits give low values 1.01 | S. cerevisiae deletion strains, locus YOR070C, strain gyp1, hits give low values 0.991 | S. cerevisiae deletion strains, locus YOR080W, strain dia2, hits give low values 0.976 | S. cerevisiae deletion strains, locus YOR083W, strain WHI5, hits give low values 0.98 | S. cerevisiae deletion strains, locus YOR106W, strain vam3, hits give low values 1.01 | S. cerevisiae deletion strains, locus YOR136W, strain idh2, hits give low values 1.03 | S. cerevisiae deletion strains, locus YOR144C, strain elg1, hits give low values 1.02 | S. cerevisiae deletion strains, locus YOR184W, strain ser1, hits give low values 1.03 | S. cerevisiae deletion strains, locus YOR231W, strain MKK1, hits give low values 0.976 | S. cerevisiae deletion strains, locus YOR265W, strain rbl2, hits give low values 0.993 | S. cerevisiae deletion strains, locus YOR270C, strain vph1, hits give low values 1.01 | S. cerevisiae deletion strains, locus YOR290C, strain snf2, hits give low values 0.986 | S. cerevisiae deletion strains, locus YOR316C, strain cot1, hits give low values 1.02 | S. cerevisiae deletion strains, locus YPL051W, strain arl3, hits give low values 0.981 | S. cerevisiae deletion strains, locus YPL055C, strain LGE1, hits give low values 1.02 | S. cerevisiae deletion strains, locus YPL078C, strain atp4, hits give low values 0.984 | S. cerevisiae deletion strains, locus YPL106C, strain sse1, hits give low values 0.948 | S. cerevisiae deletion strains, locus YPL240C, strain hsp82, hits give low values 0.99 | S. cerevisiae deletion strains, locus YPL241C, strain CIN2, hits give low values 1.01 | S. cerevisiae deletion strains, locus YPL256C, strain CLN2, hits give low values 0.96 | S. cerevisiae deletion strains, locus YPR119W, strain clb2, hits give low values 1.01 | S. cerevisiae deletion strains, locus YPR141C, strain kar3, hits give low values 1.03 | S. cerevisiae deletion strains, locus YPR163C, strain tif3, hits give low values 1.01 | S. cerevisiae deletion strains, locus YPR167C, strain met16, hits give low values 1.02 | S. cerevisiae deletion strains, strain wtn01, hits give low values 1.04 | S. cerevisiae strains, strain wild type, hits give low values 1.01
